Results: ChEMBL document CHEMBL3988442, “University of Dundee, Small-Polar-MMV Screening Library” (2021)
Among all 48,000 compounds or so, about 13,000 (27%) showed an effect of 50% or more. The list shows a part of the results.

Each molecule was assayed on Wolbachia pipientis (assay: Anti-Wolbachia Cell-Based Screen). Details: 5 µM.
Type: functional
Design: scale not given: in the data most compounds retested in dose-response had high values

In order of rising “Percent Effect” value:
1. CC(C)C(=O)Nc1cc(C(=O)NC2CC(C)(C)NC(C)(C)C2)nn1C  -26.3%
2. COc1ccc(CN(C(=O)C2CCCO2)c2ccncc2)cc1 (stereo not drawn)  -15.48%
3. Cc1c(C(=O)NC2CC(C)(C)NC(C)(C)C2)cnn1-c1ccc(F)cc1  -13.93%
4. COc1ccc(CN(C(=O)C2CCOCC2)c2ccncc2)cc1  -12.74%
5. CC(C)Cc1noc(CN2CCN(CCOc3ccc(Cl)cc3)CC2)n1  -9.815%
6. Cl.O=C(NC[C@@]1(COc2cnccn2)C[C@@H](O)[C@@H](O)C1)C1CCCC1  -8.405%
7. CCCc1n[nH]c(C2CN(CCCOc3ccccc3)CCO2)n1 (stereo not drawn)  -4.502%
8. Cc1nc(NC(=O)NCc2cccnc2NCCN(C)C)sc1C  -3.378%
9. Cc1cccc(OCCC(=O)N2CCN(S(=O)(=O)N(C)C)CC2)c1C  -2.723%
10. CCCN(Cc1cnc2ccccc2n1)Cc1ccccc1OC  -2.298%
11. Cc1nc(CCN2CCC(Oc3ccccc3F)CC2)cs1  -0.6309%
12. COc1ccnc(N(C)Cc2ccccc2OC(F)(F)F)n1  -0.2691%
13. Cc1ccc(-n2ncc(C(=O)NC3CCCCC3)c2N)cc1  3.957%
14. Cc1nc(C)n(CC2CN(CCOc3ccccc3F)CCO2)n1 (stereo not drawn)  5.326%
15. CC(C)(C)SCCNC(=O)[C@@]12CNC[C@@H]1CN(S(C)(=O)=O)C2  5.951%
16. Cc1nc(C(=O)NC2CCN(CCOc3ccc(Br)cc3)CC2)cs1  6.734%
17. COCCN1CCC2(C1)c1ccccc1S(=O)(=O)N2Cc1ccccc1.O=C(O)C(F)(F)F (stereo not drawn)  6.934%
18. COc1ccc(Cl)cc1NC(=O)CCC1CCCN(Cc2ncon2)C1 (stereo not drawn)  23.91%
19. CC(C)c1ccc(CN2CCC3(CCCN(c4nncs4)C3)C2)cc1.O=C(O)C(F)(F)F (stereo not drawn)  37.55%
20. COCCN1CCC2(C1)c1ccccc1S(=O)(=O)N2C.O=C(O)C(F)(F)F (stereo not drawn)  90.85%
21. Cc1csc2c(C3CCN(CCOc4ccccc4F)CC3)nc(C)n12  93.69%
22. Cc1csc2c(C3CCN(CCCOc4ccccc4)CC3)nc(C)n12  96.85%
23. COCCN1C2(CCN(CC3CC3)C2)c2ccccc2S1(=O)=O.O=C(O)C(F)(F)F (stereo not drawn)  102.4%
24. COc1ccc(CN(C)Cc2ccnc(C3CCCO3)n2)cc1 (stereo not drawn)  120.3%
25. COc1ccccc1CN(C)Cc1ccnc(C2CCCO2)n1 (stereo not drawn)  134%
26. Cc1ccc(OCCN2CCC(c3nc(C)n4c(C)csc34)CC2)cc1  140.7%
27. CC1(C)CC(NC(=O)c2cnn(-c3ccccc3F)c2N)CC(C)(C)N1  151.8%
28. Cc1ccc(-n2ncc(C(=O)NC3CC(C)(C)NC(C)(C)C3)c2N)cc1  174.2%
